Results taken from PubChem BioAssay (Tox21).
Inconclusive results are not listed. Unmarked numbers belong to inactive results. Active and inactive are the calls of the source. Unless noted, the call rests on the fitted dose curve; in most records, active means well fitted cell-killing curve with a large enough effect in the repeat runs; inconclusive means weak or mixed curves, or effect the other way; inactive means no such curve, though single readings can be large or run the other way.

Experiment: qHTS assay to identify small molecule agonists of the endoplasmic reticulum stress response signaling pathway (AID 1159516; active means well fitted activation curve with a large enough effect in the signal ratio in the repeat runs, not every such curve was filed as active; the % refers to the signal ratio)
Details: ESRE-bla HeLa, ER stress beta-lactamase reporter, 5 h; series mostly up to 61 µM
Summary of the method: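 Reporter HeLa cells (ESRE-beta-lactamase) underwent 5 hr compound incubation at 37 C and 5% CO2 in quantitative HTS format. Detection followed 2 hr of FRET substrate loading at room temperature.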
On the % scale 0 is the no-effect control and ±100 the full control effect.

Compound	outcome
O=C(O)c1c(Cl)ccc(Cl)c1Cl	inactive
CC(C)COC(=O)COc1ccc(Cl)cc1Cl	inactive
CNC(=O)C(c1ccccc1)c1ccccc1	inactive
Cc1nc2ccccc2c(=O)o1	inactive
C=C[C@@H](C)CCC=C(C)C	inactive
NC(=O)NC(=O)Cc1ccccc1	inactive
Nc1ccc(S(=O)(=O)NC(=O)c2ccccc2)cc1	inactive
CC(=O)OCCCc1ccccc1	inactive
CCCCCCCCCCCCOC(C)=O	inactive
c1ccccc1	inactive
NC(=O)NNC(N)=O	inactive
Cc1cc(O)c2c(c1)C(=O)c1cccc(O)c1C2=O	inactive
O=C(O)c1ccccc1C(=O)OCc1ccccc1	inactive
CN(C)CCOCCN(C)CCO	inactive
CC(C)(CO)[C@@H](O)C(=O)NCCCO	inactive

Experiment: qHTS assay to identify small molecule agonists of the endoplasmic reticulum stress response signaling pathway - cell viability counter screen (AID 1159517; calls by dose curve;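 further: HeLa cells carrying an ER stress response element beta-lactamase reporter; nearly all actives have a fitted effect of over 50% in size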)
Details: ESRE-bla HeLa viability, CellTiter-Glo luminescence, 5 h; series mostly up to 61 µM
Summary of the method: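 ESRE-bla HeLa cells, 1,500 per well, seeded overnight then treated with compounds for 5 hr at 37 C. After the beta-lactamase read, viability in the same wells is measured by CellTiter-Glo luminescence after 30 min at room temperature.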

Compound	outcome
CC(=O)OCC(=O)[C@@]1(O)[C@H](OC(C)=O)C[C@H]2[C@@H]3CCC4=CC(=O)C=C[C@]4(C)[C@@]3(F)[C@@H](O)C[C@@]21C	inactive
CCCCC[Si](OCC)(OCC)OCC	inactive
C/C=C(\C)C(=O)OCC/C=C\CC	inactive
CNC(=O)NC	inactive
CC1CCC(C(C)(C)S)C(=O)C1 (stereo not drawn)	inactive
FC(F)(F)c1ccc(Cl)cc1Cl	inactive
CCCCCCCCCCCCCC(=O)OC	inactive
CC(=O)Nc1ccc(C)cc1	inactive
Nc1ccc(S(=O)(=O)NC(=O)c2ccccc2)cc1	inactive
CC(=O)OCCCc1ccccc1	inactive
CCCCCCCCCCCCOC(C)=O	inactive

Experiment: qHTS assay to identify small molecule antagonists of the retinoid-related orphan receptor gamma (ROR-gamma) signaling pathway - cell viability counter screen (AID 1159520); further: nearly all actives have a fitted effect of over 50% in size
Details: Tet-on RORgamma CHO cells viability, ATP luminescence, 16 h; series mostly up to 92.4 µM
Summary of the method: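 Tet-on ROR gamma CHO cells were given compounds for 2 hr, then doxycycline hyclate at 1 uM final, and incubated 16 hr at 37 C. Viability was measured as ATP content by CellTiter-Glo luminescence.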

Compound	outcome	activity, negative = cytotoxicity
NS(=O)(=O)c1ccccc1OC(F)(F)F	inactive	–
C[C@@H]1C[C@H]2[C@@H]3C[C@H](F)C4=CC(=O)C=C[C@]4(C)[C@@]3(F)[C@@H](O)C[C@]2(C)[C@@]1(O)C(=O)CO	inactive	–
CCOC(=O)CC#N	inactive	–
CC(=O)OCC(=O)[C@@]1(O)[C@H](OC(C)=O)C[C@H]2[C@@H]3CCC4=CC(=O)C=C[C@]4(C)[C@@]3(F)[C@@H](O)C[C@@]21C	inactive	–
COCCOCCOCCOC	inactive	–
C=COCCOCCOC=C	inactive	–
BrC/C=C/CBr	–	-4.58% [at 19 µM]
C[N+](C)(C)CC(O)CCl (stereo not drawn)	inactive	–
CCCCCCCCCCCCC	inactive	–
CCCCC[Si](OCC)(OCC)OCC	inactive	–
C/C=C(\C)C(=O)OCC/C=C\CC	inactive	–
CNC(=O)NC	inactive	–
CC1CCC(C(C)(C)S)C(=O)C1 (stereo not drawn)	inactive	–
CC(=O)N1CCN(c2ccc(O)cc2)CC1	inactive	–
O=S(=O)(O)CCO	inactive	–
FC(F)(F)c1ccc(Cl)cc1Cl	inactive	–
CCCCCCCCCCCCCC(=O)OC	inactive	–
CCCCOC(=O)C(=O)OCCCC	inactive	–
Nc1nc(=O)n([C@@H]2O[C@H](CO)[C@@H](O)[C@@H]2F)cc1I	inactive	–

Compound	outcome	activity, negative = cytotoxicity
C[C@H]1O[C@H](O[C@H]2[C@H](O)[C@@H](O)[C@@H](O[C@H]3[C@H](O)[C@@H](O)[C@H](O)O[C@@H]3CO)O[C@@H]2CO)[C@H](O)[C@@H](O)[C@@H]1N[C@H]1C=C(CO)[C@@H](O)[C@H](O)[C@H]1O	inactive	–
CC(=O)Nc1ccc(C)cc1	inactive	–
C=CC(C)(O)CC/C=C(\C)CC (stereo not drawn)	inactive	–
O=C(O)c1c(Cl)ccc(Cl)c1Cl	inactive	–
CC(C)COC(=O)COc1ccc(Cl)cc1Cl	inactive	–
CNC(=O)C(c1ccccc1)c1ccccc1	inactive	–
Cc1nc2ccccc2c(=O)o1	inactive	–
C=C[C@@H](C)CCC=C(C)C	inactive	–
NC(=O)NC(=O)Cc1ccccc1	inactive	–
Nc1ccc(S(=O)(=O)NC(=O)c2ccccc2)cc1	inactive	–
CC(=O)OCCCc1ccccc1	inactive	–
CCCCCCCCCCCCOC(C)=O	inactive	–
c1ccccc1	inactive	–
NC(=O)NNC(N)=O	inactive	–
Cc1cc(O)c2c(c1)C(=O)c1cccc(O)c1C2=O	inactive	–
O=C(O)c1ccccc1C(=O)OCc1ccccc1	inactive	–
CN(C)CCOCCN(C)CCO	inactive	–
CC(C)(CO)[C@@H](O)C(=O)NCCCO	inactive	–
